This is an account of results in ChEMBL document CHEMBL3988442, “University of Dundee, Small-Polar-MMV Screening Library” (2021).

The whole screen tested about 69,000 compounds, of which about 1,000 (1.4%) showed an effect of 50% or more. What follows is part of a selection rich in strong results, with near analogues and random picks from the rest.

This assay deals with Leishmania donovani. The experiment in a line: Leishmania intramacrophage assay. The assay is classed as functional, organism-based. More on the design: scale not given: in the data most compounds retested in dose-response had high values.

In the case of `O=C(CCc1ccsc1)NC1CCN(c2cccc(F)c2)CC1`, the “Percent Effect” value (30.3 µM, […]) was -29.46%.

Consider `CC(Nc1ncnc2c1CCNCC2)c1nc2c(s1)CCCC2` (centres undefined), for which, for the setting “30.3 µM, […]”, the “Percent Effect” value turned out to be 11.97%.

Consider `Cc1nc(N)cc(N2CCCC(COc3cccc(F)c3)C2)n1` (centres undefined), for which, where the note is “30.3 µM, […]”, the “Percent Effect” value is recorded as 87.26%.

Regarding `CC(C)C(C(N)=O)c1cccc(Cl)c1` (centres undefined), the “Percent Effect” value (30.3 µM, […]) was determined as 23.22%.

For `C/N=C1/c2cc3cc(OC)ccc3n2CCN1Cc1ccccc1.Cl`, the “Percent Effect” value (30.3 µM, […]) was determined as 64.09%.

Take `CNS(=O)(=O)c1ccc(CNC(=O)N(C)CC(O)COC)cc1` (centres undefined): the “Percent Effect” value (30.3 µM, […]) is listed as 11.97%.

Consider `COc1ccc(C)cc1NC(=O)Nc1cnc(N2CCOCC2)nc1`, for which, under “30.3 µM, […]”, the “Percent Effect” value is on record as -26.13%.

For the compound `CCn1nccc1CN(C)C(=O)Cn1cc2c(n1)c(C)nn2CC`, the “Percent Effect” value (30.3 µM, […]) stood at 72.98%.

As to `CN(CCCNC(=O)C1CCCN(C(N)=O)C1)S(C)(=O)=O` (centres undefined), the “Percent Effect” value (30.3 µM, […]) stood at 4.871%.

As for `CCCOc1ccc(Cl)cc1CNc1ncnc2oc(C)nc12`, the “Percent Effect” value (30.3 µM, […]) was 22.92%.

For the compound `CNc1nc(C(=O)N2C[C@H]3CC[C@@H]2CN(C2CCOCC2)C3)cs1`, under “30.3 µM, […]”, the “Percent Effect” value turned out to be 4.94%.

`Cc1cccc(OCC2CCCN(C(=O)CN(C)C3CCNCC3)C2)c1` (centres undefined): the “Percent Effect” value (30.3 µM, […]) worked out at 48.81%.

Turning to `COc1ccc2c(c1)OCC(Cc1ccc(C)nc1N)C2` (centres undefined), the “Percent Effect” value (30.3 µM, […]) is given as -0.8362%.

In the case of `CCc1ncnc2c1CCN(CC(=O)N(C)C)CC2.O=C(O)C(F)(F)F`, the “Percent Effect” value (30.3 µM, […]) came to 4.143%.

Consider `Cc1ccc(SCCCNC(=O)c2cn([C@H]3CC[C@@H](N)CC3)nn2)cc1`, for which, where the note is “30.3 µM, […]”, the “Percent Effect” value is recorded as 94.34%.

In the case of `COc1ccc(CC(=O)N2CCC(c3n[nH]c(C4CC4)n3)CC2)cc1`, the “Percent Effect” value (30.3 µM, […]) stood at 20.62%.

On to `O=C(Nc1nncs1)c1ccc(O)nc1`, for which the “Percent Effect” value (30.3 µM, […]) turned out to be 16.66%.

Take `N#Cc1cnc2cc(F)cc(F)c2c1NC1CCN(CC(N)=O)CC1`: where the note is “30.3 µM, […]”, the “Percent Effect” value is reported as 21.49%.

As for `O=C(NCCn1nc2ccccn2c1=O)c1sccc1-c1ccccc1`, the “Percent Effect” value (30 µM) is given as 25.6%.

Consider `O=C1CC[C@H](C(=O)N(Cc2cccc(Br)c2)C2CC2)N1`, for which, under “30.3 µM, […]”, the “Percent Effect” value is recorded as 50.36%.

Turning to `O=C(NCCc1ccccc1F)NCC(O)c1cccc(F)c1` (centres undefined), for the setting “30 µM”, the “Percent Effect” value is 19.34%.

As for `Cc1nc(CN2CCO[C@H]3CN(C(=O)c4cccn4C)C[C@H]32)cs1`, where the note is “30.3 µM, […]”, the “Percent Effect” value was found to be 20.02%.

In the case of `O=S(=O)(NCCc1c[nH]c2ccc(F)cc12)C1CCOCC1`, the “Percent Effect” value (30.3 µM, […]) came out at 23.05%.

Turning to `Cc1ccc(S(=O)(=O)N2CCN(CCCO)CC2)s1`, the “Percent Effect” value (30.3 µM, […]) was found to be 55.51%.

As to `Cc1csc2c(N3CCC(NCCCC4CCOC4)CC3)ncnc12` (centres undefined), the “Percent Effect” value (30.3 µM, […]) is listed as 10.77%.

As to `COc1cccc(N2CCC(N3CCOC(C(F)(F)F)C3)CC2)c1` (centres undefined), the “Percent Effect” value (30.3 µM, […]) is on record as 13.73%.

On to `c1ccc(Oc2ccc(OC34CCCN(CC3)C4)cc2)cc1` (centres undefined), for which, for the setting “30.3 µM, […]”, the “Percent Effect” value stood at 89.06%.

For the compound `Cn1cc(C2CC(=O)NC23CCN(C(=O)Cc2ccccn2)CC3)cn1.O=C(O)C(F)(F)F` (centres undefined), the “Percent Effect” value (30.3 µM, […]) is 2.376%.

Turning to `CCS(=O)(=O)N1C[C@@H](c2ccccc2)[C@@]2(CCNC2=O)C1`, the “Percent Effect” value (30.3 µM, […]) is 42.69%.

With `Cc1cc(OCCC(=O)NCc2ccc(F)cc2)nnc1C`, where the note is “30.3 µM, […]”, the “Percent Effect” value was -17.71%.

Take `CCOc1ccc(CN(C)C(=O)c2nc(N3CCCC3)ncc2Cl)cc1`: the “Percent Effect” value (30.3 µM, […]) is 58.99%.

Take `Cc1ccc(C)c(CSc2nnc([C@@H](N)C(C)C)o2)c1.Cl`: the “Percent Effect” value (30.3 µM, […]) was -10.46%.

As to `Cc1nn(CCC#N)c(C)c1CCC(=O)N(C)Cc1ccc(F)cc1F`, for the setting “30.3 µM, […]”, the “Percent Effect” value stood at 2.715%.

For the compound `Cc1noc(C)c1CNCc1nn(-c2ccccc2)c2c1CCC2`, the “Percent Effect” value (30.3 µM, […]) was -2.831%.

`N#Cc1c(Cl)nsc1NCC1(c2ccccc2)CCC1`: where the note is “30.3 µM, […]”, the “Percent Effect” value came out at 91.2%.

As for `Cc1noc(C)c1CN(C)C(=O)c1nc(N2CCCC2)ncc1Cl`, the “Percent Effect” value (30.3 µM, […]) worked out at -8.961%.

Consider `COc1cccc(CN2CCCC3(CCN(C(=O)N4CCCC4)C3)C2)c1.O=C(O)C(F)(F)F` (centres undefined), for which the “Percent Effect” value (30.3 µM, […]) was 1.476%.

As to `O=C(Cc1ccccc1)NC[C@H]1Cn2ccnc2CO1`, for the setting “30.3 µM, […]”, the “Percent Effect” value is reported as 5.132%.

As to `CCCOc1cccc(-c2nc3c([nH]2)CCNC3)c1`, under “30.3 µM, […]”, the “Percent Effect” value was determined as 25.72%.

For the compound `O=C(O)C(F)(F)F.O=C(c1ccccc1)N1CCC[C@]2(C[C@@H](Oc3ncccc3F)CO2)C1`, the “Percent Effect” value (30.3 µM, […]) is recorded as -17.71%.

With `CC(C)SCC(=O)NCc1cc2n(n1)CCCN(C1CCCCC1)C2`, the “Percent Effect” value (30.3 µM, […]) worked out at 64.6%.

As to `CNC(=O)CN1CCC(OCc2ccc(Cl)c(Cl)c2)CC1`, the “Percent Effect” value (30.3 µM, […]) came out at 23.39%.

For the compound `CC(=O)N[C@H]1CCN(c2nc(C)nc3c2c(C)nn3C)C1`, the “Percent Effect” value (30.3 µM, […]) is recorded as 15.16%.

For the compound `O=C(NC1CC1)c1ccn(COc2c(Cl)cccc2Cl)n1`, where the note is “30.3 µM, […]”, the “Percent Effect” value is on record as 26.41%.

As to `CC(C)C1CN(C(=O)c2ccccc2)CCS1` (centres undefined), the “Percent Effect” value (30.3 µM, […]) is -6.451%.

As for `Cc1ccc([C@]2(O)CC[C@H]3CN(Cc4cccc(Cl)c4Cl)C[C@H]32)nc1.O=C(O)CC(O)(CC(=O)O)C(=O)O`, under “30 µM, 30.03 µM”, the “Percent Effect” value was found to be 12.17%.

Regarding `Cc1ccc([C@]2(O)CC[C@H]3CN(Cc4cc(C)c(O)c(C)c4)C[C@H]32)nc1.O=C(O)CC(O)(CC(=O)O)C(=O)O`, the “Percent Effect” value (30 µM, 30.03 µM) is given as 50.06%.

For `Cc1cc(-c2cnc(N3CCSCC3)nc2C(C)C)on1`, under “30.3 µM, […]”, the “Percent Effect” value is listed as -38.52%.

On to `Cn1cnc2c1CCN(CC(=O)N(Cc1ccsc1)C1CC1)C2`, for which, where the note is “30.3 µM, […]”, the “Percent Effect” value came to 1.808%.
